This note sets out measurements from PubChem BioAssay (NCI).

Molecules are shown by their SMILES. Compounds without any hit were thinned out: in the full panel of roughly 83,000, 20% have a hit.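 Each cell line was grown in a 96-well plate and treated with one concentration of compound for 48 hours. Values below 10 were considered active.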 Unmarked numbers belong to inactive results. The source made the active and inactive calls.

Some test systems named below: NCI-H23 lung; NCI-H226 lung; NCI-H322M lung; HOP-62 NSCLC; NCI-H460 lung; HOP-92 NSCLC; NCI-H522 lung; A549/ATCC NSCLC; 786-0 renal; COLO 205 colon; DU-145 prostate; K-562 leukemia; MALME-3M melanoma; MDA-MB-231 breast; RXF 393 renal; SF-268 CNS; SF-295 CNS; SF-539 CNS; UACC-257 melanoma; M14 melanoma.
Common to all, as to assay: NCI-60 one-dose screen, 48 h (100 = growth as untreated, 0 = no growth, -100 = all killed)
Holding throughout (details): 10 µM unless noted

In the case of `CN(C)c1ccc([C@@H](C(=O)Nc2cccc([N+](=O)[O-])c2)N(C(=O)c2cc3ccccc3[nH]2)c2cccc([N+](=O)[O-])c2)cc1`, the growth was 97.5% in the assay with NCI-H23 lung; 97.5% in the assay on NCI-H226 lung; 95% in the assay with NCI-H322M lung; 88.7% in the assay with HOP-62 NSCLC; 98.2% in the assay with NCI-H460 lung; 70.9% with HOP-92 NSCLC. Also, the growth was 92.3% in the assay with NCI-H522 lung; 92.9% in the assay on A549/ATCC NSCLC; 95.5% in the assay with 786-0 renal; 102% in the assay with COLO 205 colon; 107% in the assay with DU-145 prostate; 100% with K-562 leukemia. The growth is 96.5% in the assay on MALME-3M melanoma; 96.5% with MDA-MB-231 breast; 100% in the assay on RXF 393 renal; 97.4% with SF-268 CNS; 100% in the assay with SF-295 CNS; 90.3% in the assay on SF-539 CNS. In addition, the growth was 93.4% in the assay on UACC-257 melanoma and 93.7% in the assay with M14 melanoma.
With `Fc1cccc(CNc2c3ccccc3nc3ccccc23)c1`, the growth with NCI-H23 lung is 33.9%; in the assay with NCI-H226 lung, 50.6%; in the assay with NCI-H322M lung, 40.2%; in the assay with HOP-62 NSCLC, 47.9%; in the assay on NCI-H460 lung, 12.7%; in the assay on HOP-92 NSCLC it was -4.06% (active). Further, the growth with NCI-H522 lung is 37.8%; in the assay on A549/ATCC NSCLC, 29.3%; in the assay on 786-0 renal it was 36.4%; with COLO 205 colon it was 17.3%; with DU-145 prostate it was 41.7%; in the assay with K-562 leukemia it was 15.7%. Further, the growth in the assay on MALME-3M melanoma was 50.5%; with MDA-MB-231 breast, 30.6%; in the assay on RXF 393 renal, 32.8%; with SF-268 CNS it was 62.1%; with SF-295 CNS it was 25.2%; in the assay with SF-539 CNS, 26.9%. Besides, the growth was 58.1% in the assay on UACC-257 melanoma and 38.8% in the assay with M14 melanoma.
On to `CCN(CC)CCOc1ccc(/C(=C(\C)Cc2ccc(OC)cc2)c2ccc(OC(=O)NCc3ccccc3)cc2)cc1`, for which the growth in the assay with NCI-H23 lung is 88.4%; in the assay with NCI-H226 lung it was 86.9%; in the assay with NCI-H322M lung, 80.4%; with HOP-62 NSCLC, 79.7%; in the assay on NCI-H460 lung, 1.28% (active); with HOP-92 NSCLC, 59%. Moreover, the growth was 69.7% with NCI-H522 lung; 48.1% in the assay with A549/ATCC NSCLC; 56.7% in the assay on 786-0 renal; -56.1% (active) in the assay with COLO 205 colon; 78.9% in the assay with DU-145 prostate; -51% (active) with K-562 leukemia. For the same compound, the growth in the assay with MALME-3M melanoma was 26.1%; with MDA-MB-231 breast it was 76.3%; with RXF 393 renal, 59.7%; in the assay with SF-268 CNS, 73.7%; with SF-295 CNS it was 59.4%; in the assay on SF-539 CNS, 65.6%. Also, the growth with UACC-257 melanoma was 38.2%; with M14 melanoma it was -61.5% (active).
Turning to `CC1=Nc2cnc(Nc3ccc(N4CCCCC4)cc3)nc2Nc2ccccc21`, the growth was 67.1% in the assay on NCI-H23 lung; 76.6% in the assay with NCI-H226 lung; 75.7% with NCI-H322M lung; 94.4% in the assay on HOP-62 NSCLC; 86.8% in the assay on NCI-H460 lung; 60.9% in the assay with HOP-92 NSCLC. For the same compound, the growth with NCI-H522 lung was 40%; with A549/ATCC NSCLC it was 79.8%; in the assay on 786-0 renal, 51.8%; in the assay on COLO 205 colon, 81.3%; in the assay with DU-145 prostate, 79.8%; with K-562 leukemia, 34.7%. For the same compound, the growth with MALME-3M melanoma was 88.5%; in the assay with MDA-MB-231 breast, 60.4%; with RXF 393 renal, 68%; in the assay on SF-268 CNS, 91.2%; in the assay on SF-295 CNS, 83.8%; in the assay with SF-539 CNS, 79.9%. Moreover, the growth with UACC-257 melanoma is 93.8%; in the assay with M14 melanoma it was 71.5%.
For `CCC(C)(C)c1ccc(Nc2ccc(Nc3ccc(C(C)(C)CC)cc3)cc2)cc1`, the growth was 83.1% with NCI-H23 lung; 93% with NCI-H226 lung; 105% in the assay on NCI-H322M lung; 89.3% in the assay with HOP-62 NSCLC; 99.1% in the assay on NCI-H460 lung; 51.1% in the assay with HOP-92 NSCLC. Further, the growth in the assay on NCI-H522 lung is 79.9%; with A549/ATCC NSCLC it was 90.4%; in the assay with 786-0 renal, 84.4%; with COLO 205 colon it was 84.7%; in the assay with DU-145 prostate it was 93.8%; in the assay with K-562 leukemia, 80.4%. Further, the growth with MALME-3M melanoma is 97.4%; in the assay on MDA-MB-231 breast, 93.5%; in the assay with RXF 393 renal, 83.4%; with SF-268 CNS it was 98.6%; in the assay on SF-295 CNS it was 102%; in the assay with SF-539 CNS, 102%. Further, the growth with UACC-257 melanoma was 80.3%; in the assay with M14 melanoma, 92.5%.
On to `N#Cc1ccccc1-c1ccc(CN2C(=O)S/C(=C\c3ccc(Br)cc3)C2=O)cc1`, for which the growth in the assay on NCI-H23 lung was 96.6%; in the assay on NCI-H226 lung, 86.9%; in the assay with NCI-H322M lung, 101%; with HOP-62 NSCLC, 94.8%; in the assay on NCI-H460 lung it was 106%; in the assay on HOP-92 NSCLC, 94.6%. For the same compound, the growth is 94.8% in the assay on NCI-H522 lung; 97.3% with A549/ATCC NSCLC; 99.3% in the assay on 786-0 renal; 111% with COLO 205 colon; 105% in the assay on DU-145 prostate; 93.8% in the assay on K-562 leukemia. For the same compound, the growth with MALME-3M melanoma is 96.8%; with MDA-MB-231 breast, 95.9%; with RXF 393 renal it was 104%; in the assay on SF-268 CNS, 99.4%; with SF-295 CNS, 93.1%; in the assay on SF-539 CNS, 99.7%. Besides, the growth in the assay with UACC-257 melanoma was 92.3%; in the assay on M14 melanoma it was 98.2%.
`O=C1/C(=C/c2ccc(Cl)cc2)CN(C(=O)C(Cl)Cl)C/C1=C\c1ccc(Cl)cc1`: the growth in the assay on NCI-H23 lung was -69.2% (active); with NCI-H226 lung it was -24.4% (active); in the assay on NCI-H322M lung, -70.9% (active); in the assay with HOP-62 NSCLC, -61.5% (active); with NCI-H460 lung, -64.9% (active); with HOP-92 NSCLC, -59.9% (active). For the same compound, the growth with NCI-H522 lung was -60.3% (active); in the assay with A549/ATCC NSCLC, -21.2% (active); in the assay with 786-0 renal it was -80.2% (active); in the assay with COLO 205 colon it was -68.5% (active); in the assay on DU-145 prostate, -89.7% (active); in the assay with K-562 leukemia it was -3.91% (active). The growth with MALME-3M melanoma was -65% (active); in the assay with MDA-MB-231 breast, -23.9% (active); in the assay with RXF 393 renal it was -88.2% (active); with SF-268 CNS it was -74.9% (active); in the assay with SF-295 CNS it was -86.7% (active); in the assay with SF-539 CNS, -96.3% (active). Further, the growth is -42.3% (active) with UACC-257 melanoma and -68.7% (active) in the assay with M14 melanoma.
In the case of `O=C1CCCC1[n+]1ccccc1` (stereo not given), the growth in the assay with NCI-H23 lung was 108%; with NCI-H226 lung, 105%; with NCI-H322M lung, 93.6%; in the assay on HOP-62 NSCLC, 80.8%; in the assay on NCI-H460 lung it was 111%; with HOP-92 NSCLC, 97.4%. Further, the growth with NCI-H522 lung is 62.1%; in the assay with A549/ATCC NSCLC it was 72.3%; with 786-0 renal, 82.2%; with COLO 205 colon it was 86.1%; with DU-145 prostate, 105%; with K-562 leukemia, 108%. For the same compound, the growth with MALME-3M melanoma is 89.9%; with MDA-MB-231 breast, 105%; with RXF 393 renal it was 121%; in the assay with SF-268 CNS, 95.2%; in the assay with SF-295 CNS, 95.1%; with SF-539 CNS, 82.6%. Besides, the results for the growth in the assay on UACC-257 melanoma and with M14 melanoma were 79.2% and 95%, respectively.
